Screening data (PubChem BioAssay)
esBAF inh = SWI/SNF esBAF complex inhibition | mouse ES cells, Bmi1-luciferase knock-in reporter, 24 h; 100% = twice the neutral-well signal | reporter increase, % at 12.5 µM | hit rate 2% among 350,000 | AID 602393; in the data active = activation above about 40%; inconclusive = no clear call, values can overlap the other calls;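 also: a rise in the Bmi1 reporter signal indicates esBAF inhibition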
MITF act = increases MITF-driven TRPM1 promoter luciferase signal; SK-MEL-5 TRPM1-promoter luciferase, 24 h; % of positive control, neutral wells = 0; activation, % at 12.5 µM; hit rate 0.75% among 300,000; AID 588334;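 active = mean activation of at least 80% with every replicate also reaching 80%; inconclusive = mean reaches 80% but some replicate falls short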
GAA850 FXN act = activators of GAA850 frataxin (FXN) promoter. HEK293 lucGAA850 FXN promoter luciferase reporter, 24 h; percent of 10 µM SAHA response. activation, % at 6 µM. hit rate 0.56% among 360,000. AID 540364;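 active = activation above the average of all compounds screened plus 3 SD, cutoff fixed separately per campaign, cut at about 7.5% in these data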
Wnt bcat act = activators of Wnt/beta-catenin signaling | Wnt/beta-catenin reporter cell assay, activator, plate reader | activation, % at 9.35 µM | hit rate 1.2% among 300,000; in the data active = activation above about 30%, passing the limit was not always enough; inconclusive = no clear call, values can overlap the other calls
GAA30 FXN cntr = activates GAA30 frataxin promoter, counter-screen for GAA850 activators. HEK293 lucGAA30 FXN promoter luciferase, 24 h; DMSO = 0%, 5 µM ipriflavone = 100%. hit rate 66% among 1,900. activation, % at 6 µM. shares compounds with GAA850 FXN act;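 active = mean activation above the mean of solvent-only control wells plus 3 SD, cut at about 22% in these data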;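 also: counterscreen of GAA850 promoter hits where activity marks nonselective or luminescence artifacts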
GAA850 confirm = confirmation of GAA850 frataxin (FXN) promoter activators | shares compounds with GAA850 FXN act | HEK293 lucGAA850 FXN promoter luciferase reporter, 24 h; 100% = activation by SAHA | activation, % at 6 µM | hit rate 86% among 1,900;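 active = mean activation above a set limit taken from the primary screen, cut at about 8% in these data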
Large screens that a line does not name were inactive (follow-up assays come after a bar, where shown). Rows were chosen to be rich in hits. Some 2.8% of all compounds tested hit in one or more screens of this group.

Cc1ccc(C(=O)O/N=C(\N)c2ccc(Br)cc2)cc1	esBAF inh 82, MITF act 89 (no result: Wnt bcat act)
COCC(=O)Nc1ccc2c(c1)OC[C@@H](C)N(C)C[C@H](C)[C@H](OC)CN(C)C2=O	none (no result: MITF act, GAA850 FXN act, Wnt bcat act)
C[C@@H]1CCCCO[C@@H](CN(C)Cc2ccccc2)[C@@H](C)CN([C@H](C)CO)C(=O)c2cc(NC(=O)CCCN(C)C)ccc2O1	none (no result: MITF act, GAA850 FXN act, Wnt bcat act)
COc1ccc(-c2cc(C(F)(F)F)nc(S(=O)(=O)CCCC(=O)Nc3cccc(O)c3)n2)cc1OC	GAA850 FXN act 9.3 (no result: esBAF inh, MITF act) | GAA30 FXN cntr 39.6 | GAA850 confirm 32.4
CCC(=O)Nc1cc2c(cc1Cl)-c1ccccc1C2	GAA850 FXN act 8.4 | GAA30 FXN cntr 85 | GAA850 confirm 31
O=C(C[C@@H]1CC[C@H](NC(=O)c2ccncc2)[C@H](CO)O1)Nc1ccccc1	none (no result: MITF act, GAA850 FXN act, Wnt bcat act)
CCN(CC)S(=O)(=O)c1cc(NC(=O)CSc2nc3c(cc2C#N)C(=O)CC(C)(C)C3)ccc1C	GAA850 FXN act 10 (no result: esBAF inh, Wnt bcat act) | GAA30 FXN cntr inactive | GAA850 confirm inactive
Oc1ccc(/C=N\Nc2nncc(-c3ccccc3)n2)cc1	GAA850 FXN act 8.7 | GAA30 FXN cntr 40.0 | GAA850 confirm 18.5
COCCNC(=O)c1cc(-c2cccs2)on1	GAA850 FXN act 15, Wnt bcat act inconclusive | GAA30 FXN cntr 145 | GAA850 confirm 70
Cc1cc(N/N=C/c2ccc3c(c2)OCO3)nc2ccccc12	MITF act 98 (no result: esBAF inh)
O=C(C[C@@H]1CC[C@@H](NS(=O)(=O)c2ccc(F)cc2)[C@@H](CO)O1)NCc1ccc(Cl)c(Cl)c1	none (no result: MITF act, GAA850 FXN act, Wnt bcat act)
COc1ccc([C@@H]2[C@@H]3C(=O)N(C(C)(C)C)C(=O)[C@@H]3[C@]3(Cc4ccccc4)C(=O)N(c4ccc(OC)cc4)C(=O)N23)cc1	none
O=C(C[C@@H]1CC[C@H]2[C@@H](COC[C@@H](O)CN2C(=O)Nc2ccc(Cl)c(Cl)c2)O1)NCc1ccccc1	none (no result: MITF act, GAA850 FXN act, Wnt bcat act)
CN(CC(=O)Nc1ccccc1Br)C(=O)COc1ccc2ccccc2c1	esBAF inh 41
CC(C)(C)[S@@](=O)N1Cc2cc(C(=O)NCc3ccncc3)nc(-c3cccc(-c4cccc(C#N)c4)c3)c2[C@H]1CCO	none (no result: MITF act, GAA850 FXN act, Wnt bcat act)
COc1ccc(S(=O)(=O)N(C)C[C@@H]2OCCCC[C@@H](C)Oc3ccc(NC(=O)c4ccccc4)cc3C(=O)N([C@H](C)CO)C[C@@H]2C)cc1	none (no result: MITF act, GAA850 FXN act, Wnt bcat act)
O=C(Nc1ccc(F)cc1)Nc1ccc2c(c1)CCC2	MITF act inconclusive, Wnt bcat act inconclusive (no result: esBAF inh)
COc1ccc(CCNC(=O)CSc2ccc3ccccc3c2)cc1OC	none (no result: esBAF inh)
CS(=O)(=O)c1nc(-c2ccccc2)cc(C(F)(F)F)n1	GAA850 FXN act 25 (no result: Wnt bcat act) | GAA30 FXN cntr inactive | GAA850 confirm inactive
COc1cc2c(cc1OC)-c1cc(OCc3cccnc3)nc(=O)n1CC2	GAA850 FXN act 8.8 | GAA30 FXN cntr inactive | GAA850 confirm 12.9
CCn1c(NCc2cccs2)nc2ccccc21	none
Cc1nn(-c2ccccc2)nc1C(=O)NN	Wnt bcat act 36.1
Cc1cccc(C)c1NC(=O)CN1C(=O)C2CC=CCC2C1=O (configuration not stated)	none
N#Cc1ccccc1NC(=O)COC(=O)c1cccs1	none (no result: esBAF inh)
CN(C)C(=O)[C@H]1[C@H](CO)[C@H]2Cn3c(ccc(C4=CCCC4)c3=O)[C@H]2N1C(=O)c1ccccc1F	none (no result: MITF act, GAA850 FXN act, Wnt bcat act)
Cc1ccc(-c2cnc3c(c2)C(=O)N([C@@H](C)CO)C[C@H](C)[C@@H](CN(C)C(=O)c2cccc(F)c2)O3)cc1	none (no result: MITF act, GAA850 FXN act, Wnt bcat act)
c1ccc(C2=Nn3c(nnc3-c3cc(-c4ccccc4)n[nH]3)SC2)cc1	GAA850 FXN act 8.3 (no result: Wnt bcat act) | GAA30 FXN cntr 41.4 | GAA850 confirm 23.3
COc1ccc(NS(=O)(=O)c2cc(NC(=O)CNC(=O)c3cccc(OC)c3)ccc2C)cc1	GAA850 FXN act 7.9 (no result: esBAF inh) | GAA30 FXN cntr 32.5 | GAA850 confirm 17.6
Cc1cc(=O)oc2cc(NC(=O)c3ccccc3C(=O)O)ccc12	none
Cc1ccn2cc(-c3cccc(S(=O)(=O)N4CCCCC4)c3)nc2c1	none
CC(C)(C)n1nc(-c2ccc(Cl)cc2)c2c(N)ncnc21	GAA850 FXN act 11 (no result: esBAF inh, Wnt bcat act) | GAA30 FXN cntr 64 | GAA850 confirm inactive
O=C1c2ccccc2C(=O)N1CCc1c[nH]c2ccccc12	MITF act 111.2, GAA850 FXN act 9.0 (no result: esBAF inh) | GAA30 FXN cntr 87.7 | GAA850 confirm 37.4
COCC(=O)Nc1ccc2c(c1)OC[C@H](C)N(CC1CCCCC1)C[C@H](C)[C@H](OC)CN(C)C2=O	none (no result: MITF act, GAA850 FXN act, Wnt bcat act)
Fc1ccc(-c2ccc(Nc3cccc(F)c3)nn2)cc1	esBAF inh 52.5, GAA850 FXN act 8.3 | GAA30 FXN cntr 93.3 | GAA850 confirm 30.8
Cn1c(=NC(=O)C(C)(C)C)sc2cccc(F)c21	none
CCC(C)Oc1cc(-c2ccnc(Nc3cccc(Cl)c3)n2)ccn1 (configuration not stated)	GAA850 FXN act 22.3 | GAA30 FXN cntr 40.2 | GAA850 confirm 81.6
